Eleven compounds from PubChem BioAssay (NCATS) can be followed below.

The nature of assay [1]: AP1 Signaling Pathway (AID 357).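 Further: ME-180 reporter cells stimulated with EGF at its EC50 level; on the % scale 0 is the no-effect control and ±100 the full control effect.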 An outline of the steps:
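In this screen, ME-180 cells in Opti-MEM with 0.5% dialyzed FBS received EC50 EGF and compound titrations for 5 h. AP-1 reporter beta-lactamase was detected via CCF4 ratio, giving AC50 for positive and negative modulators.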

The nature of assay [2]: Cell Viability - BJ (AID 421; calls by dose curve;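 further: potency means the concentration at half of the fitted maximal effect; cells exposed to compound for 40 hours at 37 °C before readout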). Particulars: BJ fibroblast viability, qHTS. An outline of the steps:
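Cytotoxicity in human BJ foreskin fibroblasts is scored as loss of cellular ATP after a 40-hour exposure, measured by luciferase luminescence. Controls are DMSO and 100 uM tamoxifen.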

Assay [3] can be described thus: Cell Viability - Jurkat (AID 426;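 active means dose-dependent loss of cell ATP signal giving a full or clear fitted curve, ranked by lower potency value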; further: potency means the concentration at half of the fitted maximal effect). To be noted: qHTS. An outline of the steps: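 Jurkat (clone E6-1, human T-cell leukemia) cells, 5000/well in complete medium, were exposed to compound for 40 hr at 37 °C. Viability was read as intracellular ATP by CellTiter-Glo luminescence; AC50 came from Hill fits of concentration-response data.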
Assay [4] is described as follows: Cell Viability - Hek293 (AID 427;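 active means compounds whose dose-response curve shows a full or clear partial loss of cell viability, called from curve shape rather than a numeric limit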;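 further: potency means the concentration at half of the fitted maximal effect; cells exposed to compound for 40 hours at 37 °C before reading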). To be noted: qHTS. An outline of the steps: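 qHTS, human embryonic kidney (adenovirus-transformed) cells; 40 hr cpd, 37 °C; CellTiter-Glo ATP luminescence. Norm: DMSO = 0, 100 uM tamoxifen = 100% inhibition. Hill-fit AC50.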
Assay [5] in a line: Cell Viability - MRC5 (AID 434; calls by dose curve;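 further: potency means the concentration at half of the fitted maximal effect; potency reflects cytotoxicity seen as loss of intracellular ATP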). To be noted: MRC5 lung fibroblast viability, qHTS. An outline of the steps: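 MRC5 normal human lung fibroblasts (1500/well) were treated with compounds for 40 hr at 37 °C in complete medium, and viable cells were measured as intracellular ATP by CellTiter-Glo luminescence. AC50 came from Hill fits, normalized to DMSO and 100 uM tamoxifen.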
Assay [6] can be described thus: Cell Viability - SK-N-SH (AID 435; calls by dose curve;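 further: potency means the concentration at half of the fitted maximal effect; compound exposure lasted 40 h at 37 °C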). Particulars: SK-N-SH neuroblastoma cell viability qHTS. An outline of the steps: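 Cells seeded at 1500 per well and incubated 5 hr at 37 °C. Compound added, then 40 hr at 37 °C. CellTiter-Glo added, 20 min at room temperature, luminescence read.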
Assay [7] is described as follows: NFAT Signaling Pathway (AID 444).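 Further: carbachol stimulus at about its EC50 of 1 µM final; on the % scale 0 is the no-effect control and ±100 the full control effect.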 To be noted: Jurkat NFAT-bla M1, carbachol, beta-lactamase ratio, 5 h; at 38 µM (top of the series) unless noted. An outline of the steps:
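Jurkat cells carrying an NFAT-driven β-lactamase reporter and co-transfected muscarinic M1 receptor were treated with compound plus carbachol (1 uM final, an EC50 level) for 5 h at 37 °C. CCF4 loading followed for 1 h at RT; 460/530 nm ratio gave %activity.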

Assay [8] can be described thus: Stat Signaling Pathway (AID 446).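 Further: ME-180 cervical cancer cells given 40 pM IL-6 alongside compound; SIE-controlled beta-lactamase reporter measured as 460/530 nm FRET emission ratio; on the % scale 0 is the no-effect control and ±100 the full control effect.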 Particulars: ME-180 SIE beta-lactamase reporter, IL-6 stimulated, 5 h; at 38 µM (top of the series) unless noted. An outline of the steps:
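Screening format detects activators and inhibitors alike: ME-180 SIE-bla cells stimulated at 40 pM IL-6 for 5 hrs with compound, then dual-emission beta-lactamase read at 405 nm excitation.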

The target of assay [9] is Mitogen-activated protein kinase 10 (Mus musculus) (UniProt Q61831). The experiment in a line: JNK3 AlphaScreen Assay (AID 530).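 Further: kinase came from lysate of stimulated human HepG2 cells; signal reports phosphorylation of biotinylated GST-cJun 1-79 at Ser73 with 10 µM ATP; on the % scale 0 is the no-effect control and ±100 the full control effect.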 An outline of the steps:
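JNK3 came from HepG2 lysates pre-activated with IL-1beta and TNF-alpha and phosphorylated biotinylated GST-cJun (1-79) at 10 uM ATP, pH 7.6, room temperature. Compounds were titrated. AlphaScreen signal used anti-phospho-cJun (Ser73) antibody.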

Assay [10] in a line: Cell Viability - N2a (AID 540; active means well fitted cell-killing curve with a large enough effect;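 further: plate controls were DMSO alone for no effect and tamoxifen control for full effect; nearly all actives have a fitted effect of over 45% in size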). Particulars: N2a mouse neuroblastoma cell viability; activity change, negative = cytotoxicity: at 92.2 µM (top of the series). An outline of the steps:
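Mouse neuroblastoma N2a cells (1500/well) were preincubated 5 hr at 37 °C, then exposed to compounds for 40 hr at 37 °C in complete medium. Viability was read as intracellular ATP by CellTiter-Glo luminescence; AC50 from Hill fits.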

A short description of assay [11]: Cell Viability - H-4-II-E (AID 543; active means well fitted cell-killing curve with a large enough effect; further: on the % scale 0 is the no-effect control and ±100 the full control effect; nearly all actives have a fitted effect of over 35% in size). An outline of the steps:
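Rat hepatoma H-4-II-E cells (1500/well) were plated, incubated 5 hr at 37 °C, then exposed to compounds for 40 hr at 37 °C. Cellular ATP was read by CellTiter-Glo luminescence; AC50 came from Hill-equation fits of concentration-response data.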

Assay [12] is described as follows: Cell Viability - SH-SY5Y (AID 544; active means well fitted cell-killing curve with a large enough effect;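 further: 0% = DMSO alone and -100% = 100 µM tamoxifen; nearly all actives have a fitted effect of over 55% in size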). An outline of the steps: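 Human neuroblastoma SH-SY5Y cells (1500/well) in complete medium were exposed to compounds for 40 hr at 37 °C; intracellular ATP was then quantified by CellTiter-Glo luminescence after 20 min at room temperature. AC50 came from Hill-equation concentration-response fits.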
Assay [13] is described as follows: Cell Viability - Renal Proximal Tubule (AID 545; active means well fitted cell-killing curve with a large enough effect;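 further: 0% = DMSO only and -100% = 100 µM tamoxifen; nearly all actives have a fitted effect of over 40% in size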). Particulars: renal proximal tubule cells viability; activity change, negative = cytotoxicity: at 91.7 µM (top of the series). An outline of the steps: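 Cytotoxicity is scored as a concentration-dependent drop in cellular ATP in primary rat renal proximal tubule cells exposed for 40 hr. AC50 derives from Hill modelling.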

A short description of assay [14]: Cell Viability - Mesenchymal (AID 546; active means well fitted cell-killing curve with a large enough effect;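 further: cells exposed to compound for 40 hours before reading; 0% = DMSO only and -100% = 100 µM tamoxifen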). An outline of the steps:
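Normal human renal glomerulus-derived kidney mesenchymal cells, 1000 per well in complete medium, were treated with compounds for 40 hr at 37 °C. Viability was read as intracellular ATP by CellTiter-Glo luminescence; AC50 values came from Hill-equation fits of qHTS concentration-response data.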

For assay [15], the target named is 3',5'-cyclic-AMP phosphodiesterase 4B (Homo sapiens) (UniProt Q07343). The experiment in a line: qHTS Assay for Inhibitors of PDE-IV (AID 607; active means well fitted activation curve with a large enough effect in the main read-out, with a control signal flat, not every such curve was filed as active; further: % of control where 0% means no effect). An outline of the steps: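 The readout is membrane depolarisation from a cAMP-sensing CNG channel, detected with a potential dye at ex 535/em 590. Cells were HEK293-derived (endogenous PDE-IV) at 1000 cells/well, titrated up to 22.9 uM final.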
3',5'-cyclic-AMP phosphodiesterase 4B (Homo sapiens), sequence (Q07343 whole entry, looked up): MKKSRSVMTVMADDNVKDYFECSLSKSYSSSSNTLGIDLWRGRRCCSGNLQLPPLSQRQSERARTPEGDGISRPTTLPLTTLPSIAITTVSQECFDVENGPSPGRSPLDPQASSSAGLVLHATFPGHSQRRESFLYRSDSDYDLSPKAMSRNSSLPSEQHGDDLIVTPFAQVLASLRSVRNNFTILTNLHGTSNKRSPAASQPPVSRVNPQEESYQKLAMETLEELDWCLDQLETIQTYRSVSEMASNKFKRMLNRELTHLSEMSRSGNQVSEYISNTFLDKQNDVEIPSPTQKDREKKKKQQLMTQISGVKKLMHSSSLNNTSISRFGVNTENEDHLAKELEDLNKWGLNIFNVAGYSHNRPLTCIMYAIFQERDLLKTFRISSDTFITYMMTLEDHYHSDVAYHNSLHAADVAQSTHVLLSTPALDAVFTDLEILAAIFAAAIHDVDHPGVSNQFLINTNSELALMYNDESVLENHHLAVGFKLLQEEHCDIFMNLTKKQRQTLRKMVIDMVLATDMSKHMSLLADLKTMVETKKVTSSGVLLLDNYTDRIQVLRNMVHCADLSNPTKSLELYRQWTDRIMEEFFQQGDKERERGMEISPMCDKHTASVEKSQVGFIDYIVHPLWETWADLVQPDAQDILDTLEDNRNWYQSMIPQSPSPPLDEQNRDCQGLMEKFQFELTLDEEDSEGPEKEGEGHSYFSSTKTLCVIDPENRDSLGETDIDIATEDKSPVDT

Assay [16] deals with Cytochrome P450 1A2 (Homo sapiens) (UniProt P05177). Nature of the assay: p450-cyp1a2 (AID 410; calls by dose curve; further: potency means the concentration at half of the fitted maximal effect;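 on activity change, negative = inhibition: -100% = full effect of reference inhibitor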). An outline of the steps: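 Human CYP1A2 (20nM) demethylated Luciferin-ME at its Km (100uM) in 100mM KPO4. After 10 min compound preincubation, NADPH regeneration ran the reaction 60 min at room temperature. Luciferin was read by luminescence, normalized to 57 uM furafylline.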
Cytochrome P450 1A2 (Homo sapiens), sequence (P05177 whole entry, looked up): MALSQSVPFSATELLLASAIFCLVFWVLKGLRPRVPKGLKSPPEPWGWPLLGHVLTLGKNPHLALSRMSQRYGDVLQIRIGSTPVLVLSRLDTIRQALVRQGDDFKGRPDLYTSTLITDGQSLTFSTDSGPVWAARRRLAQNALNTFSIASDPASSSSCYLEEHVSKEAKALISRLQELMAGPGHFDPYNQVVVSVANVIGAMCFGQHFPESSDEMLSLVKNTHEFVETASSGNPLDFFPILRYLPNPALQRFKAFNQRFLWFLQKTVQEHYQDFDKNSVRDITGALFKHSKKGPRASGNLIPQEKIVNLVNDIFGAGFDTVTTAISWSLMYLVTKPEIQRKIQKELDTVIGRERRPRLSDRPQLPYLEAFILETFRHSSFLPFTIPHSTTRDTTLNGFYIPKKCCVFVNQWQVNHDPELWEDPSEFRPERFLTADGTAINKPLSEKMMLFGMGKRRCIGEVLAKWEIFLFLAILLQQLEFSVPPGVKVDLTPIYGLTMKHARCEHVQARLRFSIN
Assay [17] has as its target Glucocorticoid receptor (Homo sapiens) (UniProt P04150). The experiment in a line: GR-EFC Redistribution (AID 451; calls by dose curve; further: potency means the concentration at half of the fitted maximal effect). Particulars: CHO-K1 GR-EFC translocation, beta-gal luminescence, 2 h. An outline of the steps:
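CHO-K1 cells stably expressing nuclear-localized β-gal enzyme acceptor and GR fused C-terminally to the enzyme donor fragment; ligand-driven nuclear translocation restores β-gal by complementation. Compounds titrated up to 46 uM final, 2 h at 37 °C; luminescence read.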

The target is the same in assay [18]. The experiment in a line: GR-GFP Redistribution (AID 450;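 active means compounds whose dose series gives a full or clear partial fitted curve of increased nuclear translocation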; further: potency means the concentration at half of the fitted maximal effect). Particulars: U2OS GR-GFP nuclear translocation, laser cytometry, 2 h.
The target of assay [19] is Lysosomal acid glucosylceramidase (Homo sapiens) (UniProt P04062). Nature of the assay: Glucocerebrosidase-p2 (AID 348; in the data active means potency below about 10 µM; further: potency means the concentration at half of the fitted maximal effect). Particulars: purified GBA, blue fluorogenic substrate, 40 min. An outline of the steps:
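Compounds titrated from 0.6 nM upwards against 0.2 nM enzyme in pH 5.9 citric acid/KH2PO4, taurocholate, tween-20; blue fluorogenic substrate 80 uM, 40 min room temperature, stopped and read Ex 365/Em 440 for AC50.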

Molecules are shown by their SMILES. Where “and” joins values, the source holds several entries; their conditions need not be identical. Identical values can stand only once. A number with no mark means an inactive call. Inconclusive results are not listed. Calls of active or inactive are those of the source. Unless noted, the call rests on the fitted dose curve; in most records, active means well fitted curve in either direction with a large enough effect (not every such curve was filed as active); inconclusive means small, poorly fitted or top-dose-only effect, or another doubt; inactive means flat fitted curve, though single readings scatter.

Glucocorticoid receptor (Homo sapiens), sequence (P04150 whole entry, looked up, the tested form may be a part): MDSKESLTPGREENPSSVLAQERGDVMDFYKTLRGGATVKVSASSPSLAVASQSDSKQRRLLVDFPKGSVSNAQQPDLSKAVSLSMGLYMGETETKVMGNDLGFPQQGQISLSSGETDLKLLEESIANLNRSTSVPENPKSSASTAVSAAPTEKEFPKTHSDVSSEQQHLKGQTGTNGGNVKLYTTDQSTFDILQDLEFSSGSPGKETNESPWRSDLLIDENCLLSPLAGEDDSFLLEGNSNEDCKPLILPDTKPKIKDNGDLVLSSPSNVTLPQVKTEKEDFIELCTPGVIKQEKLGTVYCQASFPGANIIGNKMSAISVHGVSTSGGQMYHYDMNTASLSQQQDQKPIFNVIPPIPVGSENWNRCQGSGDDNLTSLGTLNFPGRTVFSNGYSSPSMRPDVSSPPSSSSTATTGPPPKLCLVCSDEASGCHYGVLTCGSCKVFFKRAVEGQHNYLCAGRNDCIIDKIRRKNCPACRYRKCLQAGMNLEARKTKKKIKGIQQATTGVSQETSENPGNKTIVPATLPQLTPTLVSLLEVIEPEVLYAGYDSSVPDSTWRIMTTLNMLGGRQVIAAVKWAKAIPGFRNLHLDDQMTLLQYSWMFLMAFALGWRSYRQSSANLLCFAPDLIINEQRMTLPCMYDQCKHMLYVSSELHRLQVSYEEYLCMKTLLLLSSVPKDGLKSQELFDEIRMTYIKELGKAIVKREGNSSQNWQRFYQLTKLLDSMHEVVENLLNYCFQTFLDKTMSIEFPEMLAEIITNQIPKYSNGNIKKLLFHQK
Lysosomal acid glucosylceramidase (Homo sapiens), sequence (P04062 whole entry, looked up): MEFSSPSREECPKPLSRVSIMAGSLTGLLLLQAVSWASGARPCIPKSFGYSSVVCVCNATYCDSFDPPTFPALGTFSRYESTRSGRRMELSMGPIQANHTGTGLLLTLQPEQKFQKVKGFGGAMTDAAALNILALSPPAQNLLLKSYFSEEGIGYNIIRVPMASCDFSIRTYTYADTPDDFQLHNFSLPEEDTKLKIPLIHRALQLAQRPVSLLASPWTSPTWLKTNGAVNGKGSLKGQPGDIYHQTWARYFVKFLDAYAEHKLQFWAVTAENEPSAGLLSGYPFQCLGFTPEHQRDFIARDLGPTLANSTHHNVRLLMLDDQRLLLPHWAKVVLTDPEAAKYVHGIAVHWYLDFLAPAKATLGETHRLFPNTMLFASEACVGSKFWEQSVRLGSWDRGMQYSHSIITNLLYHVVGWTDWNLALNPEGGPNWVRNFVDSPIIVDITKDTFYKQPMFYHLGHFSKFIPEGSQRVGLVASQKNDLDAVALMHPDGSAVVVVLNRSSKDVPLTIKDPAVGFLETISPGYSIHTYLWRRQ

In the case of `O=C1C=CC(=O)C=C1`, the compound was called inactive in assay [1] and in [9]. Moreover, the Potency in assay [2] was more than 92 µM; in assay [3], 31.4 µM (active); in assay [4], more than 92 µM; in assay [5], more than 92 µM; in assay [6], more than 92 µM. Besides, in assay [7], the activity change, negative = inhibition was -3.4%. Moreover, the activity, negative = inhibition in assay [8] was -5.57%. The Potency entry in [10], in [11], in [12], in assay [13], in assay [14] and in assay [15] was “inactive” throughout.
For the compound `N#CC(C#N)=Cc1cc(O)c(O)c(O)c1`, in assay [1], the compound was called inactive. For the same compound, the Potency result in [16] and in [15] was “inactive” in each case. Also, in assay [7], the activity change, negative = inhibition was -8.53%. The activity, negative = inhibition in assay [8] was 2.4%. Also, the Potency in assay [17] is more than 46 µM.
For `NC(=O)c1cc(N2CC2)c([N+](=O)[O-])cc1[N+](=O)[O-]`, the outcome in [1] and in [9] was inactive. Moreover, the activity change, negative = inhibition in assay [7] is 1.65%. The activity, negative = inhibition in assay [8] was 19.5%. Besides, the Potency in assay [18] and in assay [17] was more than 46 µM throughout. Moreover, the Potency result in assay [15] was “inactive”.
Take `O=[N+]([O-])c1ccc2nc(N3CCNCC3)ccc2c1`: the compound was classed as inactive in assay [1] and in [9]. The Potency was 2 µM (active) in [16], more than 46 µM in [18] and more than 46 µM in assay [17]. In [7], the activity change, negative = inhibition is 4.11%. The activity, negative = inhibition in assay [8] is 2.58%. Moreover, the Potency result in [15] was “inactive”.
As for `NCCc1c[nH]c2ccc(C(N)=O)cc12`, the result in [1] and in assay [9] was inactive. The activity change, negative = inhibition in [7] was 4.42%. In addition, in assay [8], the activity, negative = inhibition is 4.94%. Also, in assay [17], the Potency is more than 46 µM. In addition, the Potency entry in assay [15] was “inactive”.
`CC(C)[C@@]1(NC(=O)[C@@H]2C[C@@H]3c4cccc5[nH]cc(c45)C[C@H]3N(C)C2)O[C@@]2(O)[C@@H]3CCCN3C(=O)[C@H](Cc3ccccc3)N2C1=O`: the outcome in [1] was inactive. For the same compound, the activity change, negative = inhibition in assay [7] was -22.9% [at 17.2 µM]. Also, the activity, negative = inhibition in assay [8] was -26.4% [at 17.2 µM]. For the same compound, in assay [18], the Potency is more than 20.6 µM.
Consider `O=c1c2ccccc2[se]n1-c1ccccc1`, for which the compound was classed as inactive in [1]. The Potency is 3.98 µM (active) and 794 nM (active) in assay [16]; > 46 µM and > 20.6 µM in assay [18]; > 46 µM and > 20.6 µM in assay [17]. Further, the Potency entry in assay [15] is “inactive”.
Consider `C[C@@H]1[C@@H]2Cc3ccc(O)cc3[C@@]1(C)CCN2CC1CC1`, for which the outcome in [1] and in assay [9] was inactive. Moreover, the Potency result in assay [16] and in [15] was “inactive” each time. In addition, the activity, negative = inhibition in assay [8] was -18.1%. The Potency in assay [17] is more than 46 µM.
Take `NC(=O)CI`: the call in assay [1] and in assay [9] was inactive. The Potency in assay [16] was 31.6 µM (active). Moreover, the activity change, negative = inhibition in assay [7] was 6.62%. Moreover, the Potency result in assay [15] is “inactive”.
In the case of `c1cc2c(c(NC3=NCCN3)c1)CCCC2`, the Potency in [19] was more than 11.4 µM; in [18] it was more than 46 µM; in assay [17], more than 9.22 µM. The activity change, negative = inhibition in [1] was 7.07% [at 7.69 µM]; in assay [7], -5.58% [at 7.69 µM]; in assay [9], 3.19% [at 11.4 µM]. The activity, negative = inhibition in [8] is 4.34% [at 7.69 µM]. For the same compound, the Potency result in assay [15] was “inactive”.
For the compound `CCCN(CCC)[C@H]1CCc2c(F)ccc(O)c2C1`, the compound was classed as inactive in assay [1] and in assay [9]. In addition, the Potency in [16] was 12.6 µM (active) and 25.1 µM (active); in assay [18], more than 46 µM; in [17] it was more than 46 µM. Moreover, the activity, negative = inhibition in assay [8] was 3.16% and 1.48%. Moreover, the Potency entry in [15] is “inactive”.
